Reference: PubChem BioAssay (Tox21)
Inconclusive results are not listed. Where a call stands in place of a potency, no number is given. Unmarked numbers belong to inactive results. Activity calls are given as the source filed them. Calls follow the shape of the dose curve; as a rule, active = well fitted activation curve with a large enough effect in the repeat runs; inconclusive = weak or mixed curves; inactive = no such curve, though single readings can be large or run the other way.

Experiment: qHTS assay for small molecules that induce genotoxicity in human embryonic kidney cells expressing luciferase-tagged ATAD5 (AID 651632); also: nearly all actives have a fitted effect of over 15% in size
Details: HEK293T ATAD5-luciferase induction, 16 h; series mostly up to 83.3 µM; activation: at the top concentration
From the text: U.S. Tox21 Program National Center for Advancing Translational Sciences [NCATS] NIH Chemical Genomics Center [NCGC] U.S. Environmental Protection Agency [EPA] National Institutes of Environmental Health Sciences [NIEHS] National Toxicology Program [NTP] U.S. Food and Drug Administration [FDA] Tox21 Assay Overview: As cancer cells divide rapidly and during every cell division they need to duplicate their genome by DNA replication. The failure to do so results in the cancer cell death. Based on this concept, many chemotherapeutic agents were developed but have limitations such as low efficacy and severe side effects etc. A new cell based assay was developed to find the compounds that effectively block DNA replication either by directly damaging DNA or by inhibiting other cellular mechanisms. Enhanced Level of Genome Instability Gene 1 (ELG1; human ATAD5) protein levels increase in response to various types of DNA damage. Using a luciferase reporter-gene tagged with ATAD5, a cell-based assay [developed by Kyungjae Myung, NHGRI, NIH] was used to measure the induction of ATAD5 in human embryonic kidney cells (HEK293T). So, increase in luciferase activity can be used to identify the compounds that cause genetic stress.
Tox21 Assay Protocol Summary: For genotoxicity screening, 2,000 cells in 5 uL/well were dispensed into white, solid-bottom 1536-well plates using a Multidrop Combi (Thermo Scientific) dispenser. Following transfer of 23 nL compound or DMSO vehicle by a pin tool, the plates were incubated 16 hr at 37C and 5% CO2. 5 ul Amplite (AAT Bioquest, Inc.) was then added to each plate and following 30 min incubation at room temperature, luciferase activity was quantified on a ViewLux CCD-based plate reader.
Potency is read from the fitted curve at half-maximal effect.

Compound | activation | Potency
CC(=O)C1CCOC1=O (stereo not given) | -1.81% [at 95.3 µM] | –
CNC(=O)O/N=C/C(C)(C)S(C)=O (stereo not given) | – | inactive
O=C(O)CCCc1ccc(N(CCCl)CCCl)cc1 | 2.08% | –
Cc1cc(Cl)ccc1OC(C)C(=O)O (stereo not given) | – | inactive
CN(C)CCC#N | – | inactive
COC(=O)Nc1cccc(OC(=O)Nc2cccc(C)c2)c1 | 3.73% | –
FC(F)(F)c1ccc(Cl)cc1 | – | inactive
Cc1cccc(N)c1 | – | inactive
CNCC(O)c1ccc(O)cc1 (stereo not given) | – | inactive
CCCCC(CC)C(=O)Cl (stereo not given) | – | inactive
OC[C@@H](O)[C@H]1O[C@@H]2O[C@H](C(Cl)(Cl)Cl)O[C@@H]2[C@H]1O | – | inactive
CSc1nnc(C(C)(C)C)c(=O)n1N | – | inactive
Oc1c(Br)cc(Br)cc1Br | – | inactive
ClCCOCCCl | – | inactive
OCC(O)CCl (stereo not given) | – | inactive
CNC(=O)O/N=C(\SC)C(=O)N(C)C | – | inactive
N#Cc1ccccn1 | – | inactive
O=C(O)C1C(C(=O)O)C2(Cl)C(Cl)=C(Cl)C1(Cl)C2(Cl)Cl (stereo not given) | – | inactive
C=CCN=C=S | – | inactive
O=[N+]([O-])c1ccc(Cl)cc1 | – | inactive

Compound | activation | Potency
CCOc1ccc(N)cc1 | – | inactive
COP(=S)(OC)SCN1C(=O)c2ccccc2C1=O | – | inactive
O=C(O)Cc1ccccc1 | – | inactive
Sc1ccccc1 | – | inactive
COc1cc(-c2ccc(N)c(OC)c2)ccc1N | -8.6% | –
Nc1cccc(Cl)c1 | – | inactive
Cc1cc(O)ccc1Cl | – | inactive
CC(C)(C)C(=O)CCl | – | inactive
O=C(O)C(Br)Br | – | inactive
CNC(=O)Oc1cccc2ccccc12 | – | inactive
CCOC(=O)CC(SP(=O)(OC)OC)C(=O)OCC (stereo not given) | – | inactive
O=C(O)c1cc(Oc2ccc(C(F)(F)F)cc2Cl)ccc1[N+](=O)[O-] | – | inactive
Cc1cccc(C)c1N | – | inactive
CCOP(=S)(OCC)Oc1ccc([N+](=O)[O-])cc1 | – | inactive
N#CN=C(N)N | – | inactive
Nc1ccc(N)cc1 | – | 29.8 µM (active)
Nc1ncc([N+](=O)[O-])s1 | – | inactive
Cc1ccccc1N | – | inactive
ClC(Cl)c1ccccc1 | – | inactive
C[C@]12CC[C@H](O)CC1=CC[C@@H]1[C@@H]2CC[C@]2(C)C(=O)CC[C@@H]12 | – | inactive
